This is a sample that favours compounds with a hit; in the whole collection about 19% have one here.
TDP1 cell noCPT = qHTS for Inhibitors of human tyrosyl-DNA phosphodiesterase 1 (TDP1): qHTS in cells in absence of CPT. actives 15% (n = 420,000). DT40 Tdp1-/- hTDP1 cells, no CPT, ATP luminescence, 48 h. Potency, µM (top dose mostly 46.2 µM), for the others: at the top dose activity change, negative = growth inhibition, most hits filed as inhibitors; note: potency is the fitted concentration of half-maximal effect; nearly all actives have a fitted effect of over 55% in size
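DT40 Tdp1-/-;hTDP1 cells, no CPT (DMSO vehicle only), 400 cells/well; compounds pin-transferred; ≥48 hr, 37 °C; CellTiter-Glo 30 min RT dark, luminescence read.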
ELG1 DNA repair = blocks ELG1-dependent DNA repair in HEK293T cells; AID 504467; actives 2.3% (n = 330,000); HEK293T ELG1-luciferase reporter, luminescence, 16 h; DNA damage induced by 5-fluorouridine; Potency, µM (doses to about 46.1 µM), inactives show at the highest dose activity change, negative = inhibition, hits mostly inhibitors; note: potency is the fitted concentration of half-maximal effect; nearly all actives have a fitted effect of over 55% in size
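Luminescence from the luciferase reporter, measured 30 min after ONE-Glo reagent at room temperature, was the read-out. Beforehand, 2,000 cells per well were exposed for 16 hr at 37 °C to 5-fluorouridine together with compound or vehicle.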
HT1080-NT tox = kills 2HG-producing HT-1080-NT fibrosarcoma cells. Potency, µM (top dose mostly 46.1 µM), without a hit: top-dose activity, negative = less viability, hits mostly cytotoxic. actives 1.6% (n = 360,000). AID 686970. HT-1080-NT fibrosarcoma viability, CellTiter-Glo ATP luminescence, 48 h;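 note: NT is the 2HG producing partner of a matched IDH1 knockdown line; potency is the fitted concentration of half-maximal effect; 0% = DMSO-treated cells and -100% = media-only wells without cells; nearly all actives have a fitted effect of over 55% in size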
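HT-1080-NT fibrosarcoma cells (2HG-overproducing), 750 cells/well in RPMI with 5% FBS, dosed after 2 h and incubated 48 h at 37C. CellTiter-Glo luminescence normalized to DMSO and no-cell wells; concentration-response curves fitted and classed.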
IL1B secr inh = inhibitors of inflammasome signaling (IL-1 beta secretion); THP-1 LPS/ATP IL-1B secretion, AlphaLISA, 16 h; hits give low values; activity change, % at 57.5 µM; actives 4.7% (n = 360,000); AID 743279; in the data active = activity change below about -50%; inconclusive = mostly about -30% to -49%
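THP-1 cells pretreated 1 hr with compounds (up to 57.5 uM final), then stimulated with LPS (250 ng/mL final) plus ATP (1.25 mM final); secreted IL-1B measured by AlphaLISA after 16 hr, decreased signal indicating inhibition.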
HT1080 IDH1KD tx = toxicity to HT-1080 IDH1 knockdown cells (counter line); HT-1080 IDH1 knockdown viability, ATP luminescence, 48 h; Potency, µM (titrated, usually from 46.1 µM), inactives show at the highest dose activity, negative = toxicity, actives largely listed as cytotoxic; actives 2% (n = 360,000);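 note: potency is the fitted concentration of half-maximal effect; 0% = DMSO wells and -100% = cell-free medium wells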
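Knockdown cells (IDH1KD HT-1080) received compounds 2 h after plating at 750 cells/well and were kept 48 h at 37 °C in 5% FBS RPMI. A CellTiter-Glo luminescence read gave % activity for curve fitting.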
DT40 TDP1 CPT = growth inhibition of DT40 Tdp1-/-;hTDP1 cells with camptothecin (screen for TDP1 inhibitors); chicken DT40 Tdp1-/-;hTDP1 cells + 20 nM CPT, ATP luminescence, 48 h; Potency, µM (titrated, usually from 46.2 µM), for the others: at the highest dose activity change, negative = growth inhibition, actives largely listed as inhibitors; actives 12% (n = 420,000); note: potency is the fitted concentration of half-maximal effect; nearly all actives have a fitted effect of over 55% in size
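Chicken DT40 Tdp1-/- cells stably complemented with human TDP1 were seeded at 400 cells/well in medium containing 20 nM camptothecin, exposed to pin-transferred compounds, and grown at 37 °C for at least 48 hr. Viability was read as ATP luminescence.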
* marks the source's active call; other numbers are inactive results; ! = not active in a repeat. Unless noted, calls come from the whole dose curve; as a rule, active = well fitted curve in the direction sought with a large enough effect; inconclusive = small, poorly fitted or top-dose-only effect, or another doubt; inactive = no such curve, though single readings can be large; an effect the other way counts as inactive or inconclusive. Unless noted, % is set by controls: 0 for no effect and ±100 for the full control effect.

`CC(=O)Nc1ccc(-c2csc(N/N=C\c3ccncc3)n2)cc1` gave TDP1 cell noCPT inconclusive, ELG1 DNA repair inconclusive, HT1080-NT tox 9%, IL1B secr inh -3, HT1080 IDH1KD tx 4% and DT40 TDP1 CPT -24%.
`Cc1nc(-c2ccc(C)c(N3CCN(C(=O)Nc4ccc(Br)cc4)CC3)c2)no1` gave TDP1 cell noCPT 21µM* and DT40 TDP1 CPT inconclusive.
Screening COc1ccc(NC(=O)CN(Cc2ccccc2)Cc2ccccc2)cc1S(N)(=O)=O returned TDP1 cell noCPT -15%, ELG1 DNA repair 2%, HT1080-NT tox 1%, IL1B secr inh -13, HT1080 IDH1KD tx -2% and DT40 TDP1 CPT -20%.
For O=[N+]([O-])c1ccc(CS(=O)Cc2ccccc2)cc1 (stereo not given) the results were TDP1 cell noCPT 4%, HT1080-NT tox 6%, IL1B secr inh -10, HT1080 IDH1KD tx 12% and DT40 TDP1 CPT 2%.
For CN(C(=O)c1ccc(-c2nn(C)c(=O)c3ccccc23)cc1)c1ccccc1 the results were TDP1 cell noCPT 16µM*, ELG1 DNA repair inconclusive, HT1080-NT tox -6%, IL1B secr inh 47, HT1080 IDH1KD tx -10% and DT40 TDP1 CPT inconclusive.
Screening O=C(NCc1ccccc1)c1ccc2c(=O)n(CC3CCCO3)c(=S)[nH]c2c1 (stereo not given) returned TDP1 cell noCPT -11%, ELG1 DNA repair -23%, HT1080-NT tox 8%, IL1B secr inh 40, HT1080 IDH1KD tx 0% and DT40 TDP1 CPT inconclusive.
For CCOC(=O)C1=C(COC(=O)COc2ccc(C#N)cc2)NC(=O)NC1C (stereo not given) the results were TDP1 cell noCPT 16µM*, ELG1 DNA repair 9%, HT1080-NT tox 3%, IL1B secr inh inactive, HT1080 IDH1KD tx -10% and DT40 TDP1 CPT 9%.
Screening CC1=C(C(=O)NCc2ccccc2F)C2(CCCCC2)OC1=O returned TDP1 cell noCPT -18% and DT40 TDP1 CPT -9%.
`O=C(Nc1ccc(-c2nc3ccc(NC(=O)c4cccs4)cc3[nH]2)cc1)c1cccs1` gave TDP1 cell noCPT 1.6µM*, ELG1 DNA repair inconclusive, IL1B secr inh -23 and DT40 TDP1 CPT 1.6µM*.
O=C(CSc1ccc2nc(-c3ccccc3)cn2n1)Nc1ccccc1 was read as TDP1 cell noCPT 26µM* and DT40 TDP1 CPT inconclusive.
O=C(C1=C[C@H](c2ccc(C(F)(F)F)cc2)C[C@H](OCCCCO)O1)N1CCN(Cc2ccc3c(c2)OCO3)CC1 was read as TDP1 cell noCPT inconclusive, ELG1 DNA repair -38%, HT1080-NT tox -25%, IL1B secr inh -67*, HT1080 IDH1KD tx inconclusive and DT40 TDP1 CPT inconclusive.
For CN(C)C(=O)COc1ccc2c3c(c(=O)oc2c1)CCCC3 the results were TDP1 cell noCPT -7%, ELG1 DNA repair inconclusive, HT1080-NT tox 9%, IL1B secr inh -12, HT1080 IDH1KD tx 10% and DT40 TDP1 CPT 3%.
CCN(CC)S(=O)(=O)c1cccc(C(=O)Nc2ccc(Cl)cn2)c1 was read as TDP1 cell noCPT inconclusive, ELG1 DNA repair -28%, HT1080-NT tox 1%, IL1B secr inh 18, HT1080 IDH1KD tx -18% and DT40 TDP1 CPT inconclusive.
Screening CCN(CC(=O)NCc1ccc(Cl)cc1)C(=O)CSc1ccc(F)cc1 returned TDP1 cell noCPT inconclusive, ELG1 DNA repair 1%, HT1080-NT tox 4%, IL1B secr inh -12, HT1080 IDH1KD tx -5% and DT40 TDP1 CPT inconclusive.
For CCOc1ccc(NC(=S)N(Cc2ccc(N(C)C)cc2)Cc2ccco2)cc1 the results were TDP1 cell noCPT 16µM*, ELG1 DNA repair inconclusive, HT1080-NT tox 6%, IL1B secr inh -19, HT1080 IDH1KD tx 5% and DT40 TDP1 CPT inconclusive.
Screening O=C(NC1CCCCC1)C1c2ccccc2OCC(=O)N1CCc1ccccc1 (stereo not given) returned TDP1 cell noCPT -26%, HT1080-NT tox 3%, IL1B secr inh 6, HT1080 IDH1KD tx 6% and DT40 TDP1 CPT -1%.
`COC(=O)c1ccc2c(=O)n(-c3ccccc3F)c(=S)[nH]c2c1` gave TDP1 cell noCPT -25%, ELG1 DNA repair 18µM*, HT1080-NT tox 0%, IL1B secr inh 61, HT1080 IDH1KD tx -1% and DT40 TDP1 CPT -28%.
`Cc1cc(Cl)ccc1OCCCC(=O)N/N=C/c1cccc([N+](=O)[O-])c1` gave TDP1 cell noCPT inconclusive, ELG1 DNA repair -4%, HT1080-NT tox -1%, IL1B secr inh -2, HT1080 IDH1KD tx 3% and DT40 TDP1 CPT 15µM*.
COC(=O)c1ccc(CN2CCCC(CNC(=O)Cc3ccc(OC)cc3)C2)cc1 (stereo not given) was read as TDP1 cell noCPT 10%, ELG1 DNA repair -3%, HT1080-NT tox 4%, IL1B secr inh 17, HT1080 IDH1KD tx -2% and DT40 TDP1 CPT -3%.
For OC[C@H]1O[C@@H](c2nc(-c3ccccc3Br)no2)[C@H](O)[C@@H]1O the results were TDP1 cell noCPT 6.5µM*, HT1080-NT tox 10µM*, IL1B secr inh 0, HT1080 IDH1KD tx 15µM* and DT40 TDP1 CPT 0.52µM*.
`CCCNS(=O)(=O)c1ccc2c(c1)n(C)c(=O)n2C` gave TDP1 cell noCPT -22%, ELG1 DNA repair -2%, HT1080-NT tox -4%, IL1B secr inh 5, HT1080 IDH1KD tx 1% and DT40 TDP1 CPT -11%.
`CC1(C(=O)NS(=O)(=O)c2cccc(C#N)c2)CCN1C(=O)c1ccc(C2CCCCC2)cc1` (stereo not given) gave TDP1 cell noCPT -15%, HT1080-NT tox 2%, IL1B secr inh 51, HT1080 IDH1KD tx 2% and DT40 TDP1 CPT -22%.
Screening COc1ccc(Nc2nnc(-c3ccc(C(=O)NCCO)cc3)c3ccccc23)cc1 returned TDP1 cell noCPT 6.5µM*, ELG1 DNA repair -20%, HT1080-NT tox 0%, IL1B secr inh -30, HT1080 IDH1KD tx 10% and DT40 TDP1 CPT 3.3µM*.
For Cc1ccc(S(=O)(=O)N2CCCN(S(=O)(=O)c3ccc4c(c3)OCCO4)CC2)cc1 the results were TDP1 cell noCPT 11µM*, ELG1 DNA repair inconclusive, HT1080-NT tox -17%, IL1B secr inh -23, HT1080 IDH1KD tx 2% and DT40 TDP1 CPT 11µM*.
`COc1cc(SC)ccc1C(=O)Nc1ccc(S(=O)(=O)Nc2nccc(C)n2)cc1` gave TDP1 cell noCPT inconclusive and DT40 TDP1 CPT 23µM*.
Screening O=C(NCc1ccc(F)cc1F)[C@@H]1CCCN1C(=O)[C@@H]1CCCN1C(=O)c1cccc2ccccc12 returned TDP1 cell noCPT inconclusive, HT1080-NT tox -9%, IL1B secr inh 10, HT1080 IDH1KD tx 1% and DT40 TDP1 CPT inconclusive.
